Only some compounds are listed: those with a hit (about 0.93% of all), similar ones and a draw of the others.
697 NFkB inh – inhibitors of the PMA/ionomycin-induced NF-kB reporter in 697 B cells. AID 435022. inhibition, % at 4 µM. 697 B-cell NF-kB luciferase reporter, 16 h. 0.33% of 330,000 active; in the data active = inhibition above about 35%
Jurkat NFkB inh – inhibitors of the PMA/ionomycin-induced NF-kB reporter in Jurkat cells. AID 435003. inhibition, % at 4 µM. 0.53% of 330,000 active. PMA/ionomycin-induced NF-kB luciferase reporter, luminescence; in the data active = inhibition above about 50%
F508del corr – CFTR F508del correction in bronchial cells | CFBE cells, YFP halide quenching; stimulated with forskolin plus potentiator P3; % fluorescence drop versus neutral controls | activity (quench increase), % at 7.58 µM | 0.36% of 350,000 active | AID 720511;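 active = mean added fluorescence quench of at least 8% versus neutral control, with both replicates also reaching 8%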;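 note: cells transiently co-express mutant CFTR-F508del with the halide-sensitive YFP; corrector assay measuring rescue of mutant channel to the surface after 24 h compound exposure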
HIF activator – HIF pathway transcriptional activation; U2OS HRE-luciferase reporter, luminescence; normalized: DMSO 0%, desferrioxamine 100%; 0.32% of 300,000 active; AID 1910; activation, % at 7.5 µM (by protocol);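 active = mean activation of at least 10% of the iron chelator positive control signal, with at least half of replicates also reaching 10%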
697 NFkB conf – lowers PMA/ionomycin-induced NF-kB signal in 697 B cells | shares compounds with 697 NFkB inh | 697 B-cell NF-kB luciferase, 16 h | inhibition, % at 4 µM | 35% of 2,000 active | AID 449746; in the data active = inhibition mostly above about 28%, no sharp cut-off; inactive = mostly below about 22%
An asterisk follows results filed as active; i = inactive; · = not tested or not shown.

SMILES | 697 NFkB inh | Jurkat NFkB inh | F508del corr | HIF activator | 697 NFkB conf
Cc1ccc(C(=O)N/N=C/c2nc3ccccc3n2C)cc1 | 39* | -15 | · | 1 | 20
O=S(=O)(c1ccccc1)N1CC2(C1)[C@H](c1ccccc1)[C@H](CO)N2CC1CC1 | · | · | 0 | · | ·
CCN(CC)C(=O)Oc1ccc2ccccc2c1Br | -302 | -58 | 1 | 2 | -253
CCC(CO)Nc1ncnc2c1cnn2-c1ccc(OC)cc1 (stereo not drawn) | -124 | -91 | 2 | 1 | ·
O=C(c1ccc2c(c1)OCO2)N1CCCCN2[C@H](CO)[C@@H](c3ccc(-c4ccccc4)cc3)[C@@H]2C1 | · | · | 1 | · | ·
Cc1cccc(/C(N)=N/OC(=O)c2ccc(F)cc2)c1 | -251 | -125 | · | 4 | -143
Cc1nc2cc(-c3ccccc3)nn2c(C)c1CCC(=O)NCc1ccco1 | 46* | 2 | -1 | -2 | 37*
CN(C)CC(=O)N1[C@@H](CO)[C@@H](c2ccccc2)C12CN(C(=O)c1ccccc1)C2 | · | · | -2 | · | ·
CNC(=O)c1ccc(-c2cc3onc(-c4ccccc4)c3c(=O)n2C)cc1 | -171 | -107 | 2 | · | ·
COc1ccc(-c2nnc(SCC(=O)c3cc(C)n(Cc4cccs4)c3C)o2)cc1 | 21 | 1 | · | -1 | ·
CC(=O)Nc1ccc2[nH]c(C)c(CC=C(Cl)Cl)c(=O)c2c1 | 42* | -3 | · | 1 | 15
C[C@@H]1CCCCO[C@H](CN(C)S(=O)(=O)c2cccs2)[C@H](C)CN([C@@H](C)CO)C(=O)c2cc(NS(=O)(=O)c3ccc(F)cc3)ccc2O1 | · | · | 1 | · | ·
CCn1c(=O)cc(OCC(=O)NCc2ccc(C)o2)c2ccccc21 | 36* | 6 | · | 0 | 42*
O=C(O)c1ccc(-c2noc(-c3ccc(F)cc3)n2)cc1 | -313 | -75 | -1 | 5 | -283
O=C(NCCCN1CCOCC1)C(=O)N/N=C/c1cccc2ccccc12 | 40* | -7 | -3 | 0 | 38*
COc1ccc(S(=O)(=O)N2CCC3(CC2)CN(Cc2ccncc2)[C@H](CO)c2[nH]c4cc(OC)ccc4c23)cc1 | · | · | 1 | · | ·
CSc1nnc2c3ccccc3n(CCc3ccccc3)c2n1 | i | -75 | · | -1 | i
O=C(Nc1cc(F)ccc1F)N1CC(=O)N2[C@H](CO)[C@@H](c3ccc(C#CC4CCCC4)cc3)[C@H]2C1 | · | · | 4 | · | ·
CN(C)CC#Cc1ccc([C@@H]2[C@H](CO)N3CCCCN(CC4CC4)C[C@@H]23)cc1 | · | · | 0 | · | ·
CCCN1C(=O)c2cccc3c(N4CCCCC4)ccc(c23)C1=O | · | · | · | -2 | ·
O=C(COc1ccccc1)Nc1ccc(Cl)cn1 | -7 | -39 | -1 | 2 | ·
CCCC(=O)N1CC2(CCN(C(=O)NC(C)C)CC2)c2c([nH]c3cc(OC)ccc23)[C@@H]1CO | · | · | 3 | · | ·
O=C(C[C@@H]1CC[C@@H]2[C@H](COC[C@H](O)CN2Cc2ccccc2F)O1)N[C@H]1CCN(Cc2ccccc2)C1 | · | · | -1 | · | ·
COCC1CCN(C(=O)c2cc(COc3cccc4cnccc34)on2)CC1 | -18 | 31 | 3 | 0 | ·
O=C(O)C[C@H]1C=C[C@@H](NC(=O)Nc2ccccc2)[C@@H](CO)O1 | · | · | 3 | · | ·
SMILES | 697 NFkB inh | Jurkat NFkB inh | F508del corr | HIF activator | 697 NFkB conf
CCOc1ccc2nc(-c3ccccc3)[nH]c2c1 | -298 | -36 | · | 2 | -272
c1ccc(-c2nc(-c3ccccn3)no2)cc1 | -71 | 3 | · | 1 | ·
Cn1cnc(S(=O)(=O)N[C@@H]2C=C[C@H](CC(=O)NCC3CCCCC3)O[C@@H]2CO)c1 | · | · | 0 | · | ·
O=C1CC(c2ccc3c(c2)OCO3)Sc2nc3ccccc3n21 (stereo not drawn) | -255 | -68 | · | -1 | -111
Cc1nc(Nc2ccc(C(=O)O)cc2)sc1-c1ccccc1 | -284 | -36 | -2 | 0 | -401
O=C(Nc1nc2ccc(F)cc2s1)C1=COCCO1 | -250 | -100 | -1 | -2 | -76
Cc1ccc(C(=O)Nc2sc(C)c(-c3ccccc3)c2C(N)=O)cc1[N+](=O)[O-] | -415 | -20 | · | -1 | -99
Cc1nc(S(=O)(=O)N[C@@H]2CCCN(Cc3cccc(OCCO)c3)C2)cn1C | · | · | 1 | · | ·
COc1ccc2nc(C)cc(Sc3nc4ccccc4s3)c2c1 | 42* | 27 | 1 | 0 | 38*
CC(C)NC(=O)Nc1ccc2c(c1)C(=O)N([C@H](C)CO)C[C@H](C)[C@H](CN(C)S(C)(=O)=O)OCCCC[C@H](C)O2 | · | · | 0 | · | ·
FC(F)(F)c1cc(CCN2CCNC[C@H]2Cc2cccc3ccccc23)cc(C(F)(F)F)c1 | 36* | 20 | 3 | 0 | 13
Cc1cc2cc(CN(CC3CCCO3)C(=O)c3cnccn3)c(=O)[nH]c2cc1C (stereo not drawn) | 36* | 9 | · | 1 | 6
CCC(C)[C@H](N)c1nnc(SCC(=O)c2ccc(Cl)cc2)o1 (stereo partly drawn) | 44* | 8 | · | 0 | 32*
Cc1ccc(C)c(CN2C(=O)c3ccccc3S(=O)c3ccc(C(=O)N4CCN(c5ccccn5)CC4)cc32)c1 (stereo not drawn) | i | -37 | 4 | -1 | i
C[C@H]1CN([C@@H](C)CO)C(=O)c2cc(-c3cccc(C#N)c3)cnc2O[C@@H]1CN(C)C(=O)C1CCCCC1 | · | · | -1 | · | ·
Cc1cc(OCC(=O)Nc2ccc(CCO)cc2)c2c(C)c(C)c(=O)oc2c1 | 36* | 0 | 1 | 0 | 40*
C[C@H]1CN([C@@H](C)CO)C(=O)Cc2cc(NS(=O)(=O)c3ccc(F)cc3)ccc2O[C@@H]1CN(C)Cc1ccc(C(=O)O)cc1 | · | · | 2 | · | ·
CCCCN1CN=C(Nc2nc3ccccc3o2)NC1 | -90 | -80 | · | 2 | ·
Cc1c(C(=O)Nc2cnccn2)oc2ccccc12 | 8 | -4 | 2 | 5 | ·
Cc1cc(NC2CCCC2)n2ncc(-c3ccccc3)c2n1 | i | -112 | 4 | -3 | i
CCOC(=O)C(=CNc1cc(C)ccc1C)C(=O)OCC | 38* | 1 | · | 1 | 29*
O=C1N[C@@H](Cc2cn(S(=O)(=O)c3ccccc3)c3ccccc23)C(=O)N[C@H]1Cc1ccccc1 | 38* | 13 | 1 | 0 | 16
COc1ccc(OC)c(CCNC(=O)C(C)n2nc(C)c3c(C)n(-c4ccc(C)cc4)nc3c2=O)c1 (stereo not drawn) | 40* | 49 | -2 | 0 | 87*
CC(C)(C)c1nc(SCC(=O)Nc2nc3c(s2)CCCC3)c2ccccc2n1 | i | -31 | · | · | i
COc1ccc(N/C=C/C(=O)c2ccccc2)cc1 | -327 | -46 | 1 | 4 | -324
CC(=O)N1CC2(C1)[C@H](c1ccc(-c3ccc(F)cc3)cc1)[C@H](CO)N2C(C)=O | · | · | 1 | · | ·
COc1ccc(/C=C2/SC(=S)N(CCCC(=O)Nc3ccc(O)cc3)C2=O)cc1 | 71* | -16 | -4 | -2 | 79*
Cc1cn(-c2cc(C(=O)Nc3ccc(C)c(NC(=O)C(=O)c4c[nH]c5ccccc45)c3)cc(C(F)(F)F)c2)cn1 | 37* | 9 | -4 | 1 | -20

Compound activity from PubChem BioAssay.
